Assay outcomes deposited in PubChem BioAssay by National Center for Advancing Translational Sciences (NCATS).
RORgamma inh = blocks mouse ROR gamma transcriptional activity; P51450; Drosophila S2 Gal4-RORgamma UAS-luciferase reporter, 20 h; Potency, µM (series often up to 53.6 µM), for inactives: at the top dose activity change, negative = inhibition, hits mostly inhibitors; 310,000 compounds, 5.4% hits; AID 2551; further: nearly all actives have a fitted effect of over 60% in size
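In this cell-based reporter format, copper sulfate (700 uM final) drives Gal4–ROR gamma fusion expression from a metallothionein promoter in Drosophila Schneider cells; compounds preincubated 1 hr, reporter read after 20 hr at ambient temperature.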
DT40 TDP1 no CPT = qHTS for Inhibitors of human tyrosyl-DNA phosphodiesterase 1 (TDP1): qHTS in cells in absence of CPT. DT40 Tdp1-/- hTDP1 cells, no CPT, ATP luminescence, 48 h. Potency, µM (doses to about 46.2 µM), inactives show top-dose activity change, negative = growth inhibition, actives largely listed as inhibitors. 420,000 compounds, 15% hits. AID 686978, 2013; further: nearly all actives have a fitted effect of over 55% in size
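Cells were dispensed at 400 per well, compounds added by pin tool, plates incubated ≥48 hr at 37 °C, then CellTiter-Glo added for 30 min at room temperature before luminescence reading. Line: DT40 Tdp1-/- complemented with hTDP1; camptothecin omitted.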
VP16 counter = inhibits Gal4-VP16 luciferase reporter, ROR gamma counter-screen; Potency, µM (top dose mostly 53.6 µM), inactives show at the top dose activity, negative = inhibition, usual class: inhibitors; Drosophila S2 Gal4-VP16 UAS-luciferase, luminescence, 20 h; 310,000 compounds, 3.5% hits;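 further: Gal4-VP16 expression switched on by copper sulfate through the metallothionein promoter; nearly all actives have a fitted effect of over 50% in size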
ELG1 DNA repair = blocks ELG1-dependent DNA repair in HEK293T cells. 330,000 compounds, 2.3% hits. AID 504467. HEK293T ELG1-luciferase reporter, luminescence, 16 h; DNA damage induced by 5-fluorouridine. Potency, µM (highest dose often 46.1 µM), inactives show at the top dose activity change, negative = inhibition, most hits filed as inhibitors; further: nearly all actives have a fitted effect of over 55% in size
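In this reporter screen, reduction of luminescence relative to DMSO vehicle indicated activity. Compounds and 5-fluorouridine were added together to 2,000 cells per well, incubated for 16 hr at 37 °C, then developed with ONE-Glo.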
ALOX12 inh = blocks human arachidonate 12S-lipoxygenase; Potency, µM (series often up to 108 µM), inactives show at the highest dose activity change, negative = inhibition, hits mostly inhibitors; purified 12hLO, xylenol orange hydroperoxide absorbance; AID 1671190; 580,000 compounds, 1.1% hits
Target sequence (P18054 whole entry, looked up): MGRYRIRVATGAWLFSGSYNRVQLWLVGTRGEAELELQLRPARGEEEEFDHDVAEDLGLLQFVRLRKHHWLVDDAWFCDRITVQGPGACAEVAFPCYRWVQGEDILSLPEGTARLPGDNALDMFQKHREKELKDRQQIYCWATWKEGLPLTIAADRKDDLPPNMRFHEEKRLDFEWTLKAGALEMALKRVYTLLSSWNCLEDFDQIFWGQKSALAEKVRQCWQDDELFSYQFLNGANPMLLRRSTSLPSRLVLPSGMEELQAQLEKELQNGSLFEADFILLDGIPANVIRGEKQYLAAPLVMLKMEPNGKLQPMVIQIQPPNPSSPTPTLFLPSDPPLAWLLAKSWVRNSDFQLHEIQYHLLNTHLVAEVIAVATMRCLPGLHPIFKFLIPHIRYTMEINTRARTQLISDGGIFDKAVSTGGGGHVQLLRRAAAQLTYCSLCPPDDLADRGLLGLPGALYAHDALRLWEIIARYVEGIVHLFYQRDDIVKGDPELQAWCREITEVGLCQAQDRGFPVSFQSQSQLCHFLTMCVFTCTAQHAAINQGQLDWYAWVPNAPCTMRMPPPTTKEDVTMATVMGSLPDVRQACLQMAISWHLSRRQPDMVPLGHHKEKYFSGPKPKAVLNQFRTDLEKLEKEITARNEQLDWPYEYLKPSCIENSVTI
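Purified human 12hLO at 150 nM in 25 mM Hepes, 0.01% Triton X-100, pH 7.0, preincubated 15 min at room temperature with compound. Reaction started with 40 uM arachidonic acid, 30 min at room temperature. Hydroperoxide measured by Fe-xylenol orange, 573/405 nm absorbance ratio.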
TDP1 cell CPT = growth inhibition of DT40 Tdp1-/-;hTDP1 cells with camptothecin (screen for TDP1 inhibitors) | chicken DT40 Tdp1-/-;hTDP1 cells + 20 nM CPT, ATP luminescence, 48 h | Potency, µM (top dose mostly 46.2 µM), for the others: at the highest dose activity change, negative = growth inhibition, actives largely listed as inhibitors | 420,000 compounds, 12% hits; further: nearly all actives have a fitted effect of over 55% in size
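Chicken DT40 Tdp1-/- cells complemented with human TDP1, 400 cells/well, exposed to compounds plus 20 nM camptothecin for at least 48 h at 37 C; viability read as ATP content by CellTiter-Glo luminescence.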
* hit, by the source's call; ? = inconclusive; / = no result shown; [ ] = another dose, or the depositor's remark. Sampled rows, rich in hits. Any-hit rate of the full collection: about 15%. The call rests on the fitted dose curve; in most records, active means well fitted curve in the direction sought with a large enough effect; inconclusive means small, poorly fitted or top-dose-only effect, or another doubt; inactive means no such curve, though single readings can be large; an effect the other way counts as inactive or inconclusive. On the % scale 0 is the no-effect control and ±100 the full control effect; potency means the concentration at half of the fitted maximal effect.

SMILES	RORgamma inh	DT40 TDP1 no CPT	VP16 counter	ELG1 DNA repair	ALOX12 inh	TDP1 cell CPT
O=C(CSc1nnc(-c2ccncc2)n1-n1cccc1)Nc1ccc2c(c1)OCO2	/	/	/	/	-10%	/
CC(C)c1nnc2ccc(N3CCC(C(=O)Nc4ccc5c(c4)OCO5)CC3)nn12	/	/	/	/	11%	/
O=C(N/N=C(/c1ccccc1)c1cccnc1)c1cccs1	/	/	/	/	15%	/
Cc1ccc(/C=N/Nc2nc3ccccc3s2)o1	8.9µM*	?	10µM*	?	?	?
Cc1cc(C(=O)NC2CCCc3c2cnn3-c2ccc(C)c(C)c2)nc(C)n1 (configuration not stated)	0%	16µM*	-16%	-15%	0%	?
COc1cccc(Cn2c(=O)cnc3cnc(OCc4ccccc4)nc32)c1	1%	-24%	1%	/	?	-6%
O=C1C2C3C=CC(C4CC34)C2C(=O)N1/N=C/c1ccc(-c2ccc(F)cc2[N+](=O)[O-])o1 (configuration not stated)	?	23µM*	12%	?	-10%	?
COCCN(CCOC)c1nc(-c2ccc(Cl)cc2)nc2ccccc12	?	13µM*	6%	?	0%	18µM*
COCCNC(=O)C1(C)CCCN(Cc2ccc(OC)cc2)C1 (configuration not stated)	/	-11%	/	/	/	-34%
Cc1nn2c(Nc3ccc(F)cc3)c3c(nc2c1-c1ccccc1)CCC3	2.8µM*	-2%	?	11%	-14%	-18%
C/C(=N\NC(=O)c1nc2ccccn2c1C)c1cc2ccccc2o1	13µM*	?	?	-29%	-10%	-24%
C/C(=N\NC(=O)c1ccoc1C)c1ccc(Cl)s1	11µM*	4%	10µM*	?	12%	5%
COC[C@@H]1CCCN1c1ccc2c(c1)O[C@@H](COCc1ccccc1)CN([C@@H](C)c1ccccc1)S2(=O)=O	/	12µM*	/	/	15%	9.2µM*
CCOc1ccc(NC(=S)N2CCC(C(O)(c3ccccc3)c3ccccc3)CC2)cc1	13µM*	?	?	-4%	?	-19%
Cc1ccc(CN(C)C(=O)c2nn(Cc3ccccc3)c(=O)c3ccccc23)o1	/	/	/	/	-39%	/
COc1ccc(NC(=O)c2cc3c(n2C)CCN(Cc2ccc(F)cc2)C3)cc1	/	/	/	/	18µM*	/
C=C1CC/C=C(\C)CC[C@@H]2[C@@H]1CC2(C)C	14%	-6%	-1%	/	4%[176 µM]	-8%
Cc1ccc(-c2nn(Cc3ccccc3)cc2C(=O)N2CCN(CCO)CC2)cc1	/	/	/	/	9%	/
Cc1cccc(NC(=O)c2cn(-c3ccccc3)nc2-c2ccccc2)c1C	/	21µM*	/	/	-23%	?
Cc1sc2ccccc2[n+]1C	/	3.2µM*	/	/	/	4µM*
C=C(C)CSc1nc2sc3c(c2c(=O)n1Cc1ccccc1)CC(C)(CC)OC3 (configuration not stated)	/	12µM*	/	/	0%	?
O=[N+]([O-])c1ccc(/C=N/Nc2nc(N3CCCCC3)nc(N3CCCCC3)n2)o1	-28%	18µM*	1%	23µM*	-16%	?
CC(=O)Nc1ccc(OCC(O)Cn2c3ccccc3c3ccccc32)cc1 (configuration not stated)	?	?	-19%	18µM*	3%	?
COc1cc(F)ccc1-c1cc(-c2c(C)noc2C)cc2c1C(=O)N(C)C2	/	/	/	/	10%[176 µM]	/
CC1=C/C(=N\N=C2\NC(=O)C(CC(=O)Nc3ccccc3)S2)CC(C)(C)C1 (configuration not stated)	1.6µM*	?	?	-3%	-8%	?
SMILES	RORgamma inh	DT40 TDP1 no CPT	VP16 counter	ELG1 DNA repair	ALOX12 inh	TDP1 cell CPT
CCN1CCN(C(=O)c2ccc3c(c2)N(Cc2cc(C)ccc2C)C(=O)c2ccccc2S3=O)CC1 (configuration not stated)	/	16µM*	/	/	-5%	18µM*
NC(=O)c1ccc2c(c1)-c1ccccc1C2=O	/	/	/	/	-5%	/
CCN1CCN(c2cc(SC(C)C)nc(-c3ccc(OC)cc3)n2)CC1	-25%	?	-24%	2%	?	23µM*
O=C(O)c1ccccc1Cc1ccccc1	-18%	/	-5%	/	39%	/
CC(C)c1ccc(S(=O)(=O)N2CCC3(CCCNC3)C2)cc1 (configuration not stated)	/	/	/	/	4%	/
COc1ccc(N2CCN(C(c3ccccc3OC)c3nnnn3C3CCCC3)CC2)cc1 (configuration not stated)	0%	21µM*	-2%	-15%	?	23µM*
CC(=O)N1CCN(c2ccc(NC(=O)c3ccc([N+](=O)[O-])cc3Cl)cc2)CC1	0%	?	-1%	-17%	?	14%
Cc1ccc(C(=O)N2CCCN(S(C)(=O)=O)c3ccccc32)cc1C	/	/	/	/	4%	/
CC(C)c1onc(C(=O)Nc2ccc3c(c2)OCO3)c1[N+](=O)[O-]	19%	18µM*	?	29%	/	?
O=C(c1ccc(Br)cc1)c1coc2ccc(O)cc12	/	?	/	/	22µM*	?
Cc1cc(OC(C)C(=O)N2CCc3c(nc[nH]c3=O)C2)cc(C)c1Cl (configuration not stated)	/	/	/	/	10%	/
CC(C)NC(=O)N1CCN(C(=O)c2ccc(N(C)C)cc2)C[C@H]1C(=O)N[C@@H](CC1CCCCC1)C(N)=O	/	/	/	/	17%	/
O=C1C2C3c4ccccc4C(c4ccccc43)C2C(=O)N1c1ccncc1 (configuration not stated)	45%	16µM*	-7%	-11%	-1%	21µM*
O=C(NC(=S)Nc1ccccc1F)C1CCCCC1	8.9µM*	/	7.9µM*	?	?	/
CC1CC(C)CN(c2nc(NCc3ccco3)nc(N)c2[N+](=O)[O-])C1 (configuration not stated)	15%	15µM*	-19%	?	-29%	16µM*
COc1ccc(OC)c(-c2csc(NC(=O)Cc3cccs3)n2)c1	12%	?	-9%	?	-10%	-7%
COc1ccc(Cl)cc1-c1ccc2c(c1)C(=O)N1C[C@@H](NS(=O)(=O)c3ccc(F)cc3)C[C@H]1C(=O)N2	/	/	/	/	9%	/
COc1cccc(CNC(=O)c2ccc(Cn3c(SCc4ccccc4)nc4cccnc43)cc2)c1	/	?	/	/	-9%	8.2µM*
